# Results taken from PMC7862700, “An all-to-all approach to the identification of sequence-specific readers for epigenetic DNA modifications on cytosine”.
# Columns and labels:
# Assay in all cases: DAPPL (digital affinity profiling via proximity ligation, sequencing); 10 mM Tris-HCl pH 7.5, 50 mM NaCl, 1 mM DTT, 4% glycerol, room temperature, 30 min; GST-TFs on glutathione beads, 16-mer random dsDNA library, 0.1% formaldehyde crosslink after washing; high values mean tight binding
# Details in all cases: protein: recombinant; tags: N-terminal GST; dsDNA, one strand shown
# [1] = biological target: T1, FLI1 (Homo sapiens, UniProt Q01543 1-452)
# T1 sequence: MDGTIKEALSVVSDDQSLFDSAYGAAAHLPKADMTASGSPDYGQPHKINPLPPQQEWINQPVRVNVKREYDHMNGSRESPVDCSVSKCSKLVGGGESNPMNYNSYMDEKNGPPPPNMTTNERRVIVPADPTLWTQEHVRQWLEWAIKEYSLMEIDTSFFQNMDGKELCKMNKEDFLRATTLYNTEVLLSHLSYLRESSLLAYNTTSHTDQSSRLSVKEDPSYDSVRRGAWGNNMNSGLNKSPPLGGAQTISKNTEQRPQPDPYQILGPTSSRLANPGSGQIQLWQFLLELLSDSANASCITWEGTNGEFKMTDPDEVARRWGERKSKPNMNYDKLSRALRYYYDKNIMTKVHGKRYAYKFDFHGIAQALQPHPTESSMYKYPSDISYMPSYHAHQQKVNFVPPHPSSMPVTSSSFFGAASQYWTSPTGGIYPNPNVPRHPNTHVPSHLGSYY
# Procedure, shortened: (§1)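 Binding signal is each hexamer's read frequency for a factor divided by its frequency in the tag-only sample. The factors were GST-fused human transcription factors from yeast, captured on glutathione beads, DNA-barcoded and pooled with that sample. Pools were incubated with 200 nmole of a random double-stranded 16-mer DNA library in Tris/NaCl/DTT/glycerol buffer at room temperature for 30 min, then washed, crosslinked with 0.1% formaldehyde, proximity-ligated with BsaI/T4 ligase (1 h, 37 °C), PCR-amplified and sequenced on an Illumina NextSeq500.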
# [2] = biological target: T2, ELK1 (Homo sapiens, UniProt P19419 1-428)
# T2 sequence: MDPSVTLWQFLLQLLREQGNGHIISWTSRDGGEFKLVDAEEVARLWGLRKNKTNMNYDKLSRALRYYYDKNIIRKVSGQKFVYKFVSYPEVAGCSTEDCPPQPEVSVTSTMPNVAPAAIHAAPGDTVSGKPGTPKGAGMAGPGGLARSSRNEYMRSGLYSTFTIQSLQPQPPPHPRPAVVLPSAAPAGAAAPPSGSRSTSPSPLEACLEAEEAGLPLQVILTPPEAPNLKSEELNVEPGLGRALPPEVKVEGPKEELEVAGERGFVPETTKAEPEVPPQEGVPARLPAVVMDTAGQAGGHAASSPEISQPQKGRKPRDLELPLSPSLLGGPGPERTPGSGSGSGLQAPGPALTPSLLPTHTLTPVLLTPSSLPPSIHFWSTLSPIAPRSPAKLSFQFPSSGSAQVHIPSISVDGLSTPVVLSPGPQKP
# Procedure, shortened: as §1
# [3] = biological target: T3, GABPA (Homo sapiens, UniProt Q06546 1-454)
# T3 sequence: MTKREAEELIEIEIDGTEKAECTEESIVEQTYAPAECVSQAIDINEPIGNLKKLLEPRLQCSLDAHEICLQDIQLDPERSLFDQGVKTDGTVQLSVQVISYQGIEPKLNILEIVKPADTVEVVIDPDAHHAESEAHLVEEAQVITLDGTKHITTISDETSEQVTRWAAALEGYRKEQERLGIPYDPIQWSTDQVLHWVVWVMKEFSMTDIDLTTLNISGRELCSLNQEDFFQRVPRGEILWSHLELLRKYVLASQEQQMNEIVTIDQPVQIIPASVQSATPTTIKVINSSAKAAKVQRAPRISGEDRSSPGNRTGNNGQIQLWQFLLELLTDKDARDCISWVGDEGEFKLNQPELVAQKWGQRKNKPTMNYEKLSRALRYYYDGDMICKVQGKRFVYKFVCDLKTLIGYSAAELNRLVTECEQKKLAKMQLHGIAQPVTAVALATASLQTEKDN
# Procedure, shortened: as §1
# [4] = biological target: T4, ERG (Homo sapiens, UniProt P11308 1-479)
# T4 sequence: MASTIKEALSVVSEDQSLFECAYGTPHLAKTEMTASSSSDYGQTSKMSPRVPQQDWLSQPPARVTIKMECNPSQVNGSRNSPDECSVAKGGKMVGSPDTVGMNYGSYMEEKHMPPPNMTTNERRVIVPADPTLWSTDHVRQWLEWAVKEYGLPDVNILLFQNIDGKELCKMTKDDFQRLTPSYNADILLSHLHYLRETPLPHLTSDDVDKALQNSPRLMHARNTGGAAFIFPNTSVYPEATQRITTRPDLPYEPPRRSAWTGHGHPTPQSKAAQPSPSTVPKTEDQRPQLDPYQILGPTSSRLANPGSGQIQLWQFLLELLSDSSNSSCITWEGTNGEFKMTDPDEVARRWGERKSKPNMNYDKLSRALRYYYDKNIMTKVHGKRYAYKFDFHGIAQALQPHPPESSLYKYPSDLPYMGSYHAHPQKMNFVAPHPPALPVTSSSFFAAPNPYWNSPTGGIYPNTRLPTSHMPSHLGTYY
# Procedure, shortened: as §1
# [5] = biological target: ELF1 (Homo sapiens, UniProt P32519 1-619)
# Procedure, shortened: as §1
# [6] = biological target: T5, EHF (Homo sapiens, UniProt Q9NZC4 1-300)
# T5 sequence: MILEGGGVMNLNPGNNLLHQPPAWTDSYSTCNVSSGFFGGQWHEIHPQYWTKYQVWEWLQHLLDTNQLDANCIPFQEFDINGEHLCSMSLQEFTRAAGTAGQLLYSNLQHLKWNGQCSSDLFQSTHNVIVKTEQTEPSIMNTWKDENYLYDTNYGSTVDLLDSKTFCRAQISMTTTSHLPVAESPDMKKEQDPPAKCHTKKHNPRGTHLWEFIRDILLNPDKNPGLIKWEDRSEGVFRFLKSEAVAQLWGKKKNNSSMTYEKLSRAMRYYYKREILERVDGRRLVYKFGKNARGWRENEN
# Procedure, shortened: as §1
# [7] = biological target: SPI1 (Homo sapiens, UniProt P17947 1-270)
# Procedure, shortened: as §1
# [8] = biological target: SPIB (Homo sapiens, UniProt Q01892 1-262)
# Procedure, shortened: as §1
# [9] = biological target: T6, FEV (Homo sapiens, UniProt Q99581 1-238)
# T6 sequence: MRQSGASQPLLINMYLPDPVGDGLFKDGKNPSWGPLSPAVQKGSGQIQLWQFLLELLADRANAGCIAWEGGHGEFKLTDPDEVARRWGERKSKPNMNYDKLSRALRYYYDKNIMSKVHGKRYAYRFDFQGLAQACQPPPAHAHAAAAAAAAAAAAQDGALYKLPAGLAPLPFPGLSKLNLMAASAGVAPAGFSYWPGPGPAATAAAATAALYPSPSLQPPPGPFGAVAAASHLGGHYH
# Procedure, shortened: as §1
# [10] = biological target: ETV5 (Homo sapiens, UniProt P41161 1-510)
# Procedure, shortened: as §1
# [11] = biological target: ELF4 (Homo sapiens, UniProt Q99607 1-663)
# Procedure, shortened: as §1
# [12] = biological target: T7, ELF3 (Homo sapiens, UniProt P78545 1-371)
# T7 sequence: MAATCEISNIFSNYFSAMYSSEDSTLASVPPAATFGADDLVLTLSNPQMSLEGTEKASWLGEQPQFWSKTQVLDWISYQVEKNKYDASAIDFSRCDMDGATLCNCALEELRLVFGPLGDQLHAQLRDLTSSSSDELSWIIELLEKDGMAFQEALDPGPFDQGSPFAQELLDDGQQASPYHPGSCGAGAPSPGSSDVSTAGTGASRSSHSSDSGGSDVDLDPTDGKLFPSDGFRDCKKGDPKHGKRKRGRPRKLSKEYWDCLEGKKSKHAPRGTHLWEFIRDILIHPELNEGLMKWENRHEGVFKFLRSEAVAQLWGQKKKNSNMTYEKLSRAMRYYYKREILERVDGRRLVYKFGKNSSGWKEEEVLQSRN
# Procedure, shortened: as §1
# [13] = biological target: ETV1 (Homo sapiens, UniProt P50549 1-477)
# Procedure, shortened: as §1
# [14] = biological target: T8, ERF (Homo sapiens, UniProt P50548 1-548)
# T8 sequence: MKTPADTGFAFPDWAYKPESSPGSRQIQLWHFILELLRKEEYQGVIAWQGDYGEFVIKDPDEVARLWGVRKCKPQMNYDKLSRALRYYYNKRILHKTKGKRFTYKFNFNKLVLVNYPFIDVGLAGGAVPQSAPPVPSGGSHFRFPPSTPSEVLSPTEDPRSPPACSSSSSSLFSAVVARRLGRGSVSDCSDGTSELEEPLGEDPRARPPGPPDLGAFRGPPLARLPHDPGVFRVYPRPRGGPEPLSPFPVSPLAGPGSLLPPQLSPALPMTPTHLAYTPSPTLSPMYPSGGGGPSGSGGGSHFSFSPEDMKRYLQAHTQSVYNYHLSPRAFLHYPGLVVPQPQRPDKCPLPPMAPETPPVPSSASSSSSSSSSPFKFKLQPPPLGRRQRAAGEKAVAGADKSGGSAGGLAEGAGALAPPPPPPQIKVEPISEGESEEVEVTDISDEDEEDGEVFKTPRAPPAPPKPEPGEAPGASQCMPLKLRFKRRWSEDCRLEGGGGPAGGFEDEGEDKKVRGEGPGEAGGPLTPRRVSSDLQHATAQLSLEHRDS
# Procedure, shortened: as §1
# [15] = biological target: T9, ETV3L (Homo sapiens, UniProt Q6ZN32 1-361)
# T9 sequence: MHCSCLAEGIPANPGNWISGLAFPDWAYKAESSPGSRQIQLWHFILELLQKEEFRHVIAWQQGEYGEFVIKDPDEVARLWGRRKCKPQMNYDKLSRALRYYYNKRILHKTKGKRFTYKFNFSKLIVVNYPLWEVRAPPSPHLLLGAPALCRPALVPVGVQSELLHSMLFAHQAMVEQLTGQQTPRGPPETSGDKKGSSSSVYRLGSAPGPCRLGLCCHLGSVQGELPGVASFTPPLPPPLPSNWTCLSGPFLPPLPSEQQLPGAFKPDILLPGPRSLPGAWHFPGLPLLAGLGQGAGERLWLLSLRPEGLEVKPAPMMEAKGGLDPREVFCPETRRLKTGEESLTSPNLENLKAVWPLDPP
# Procedure, shortened: as §1
# [16] = biological target: T10, ETS2 (Homo sapiens, UniProt P15036 1-469)
# T10 sequence: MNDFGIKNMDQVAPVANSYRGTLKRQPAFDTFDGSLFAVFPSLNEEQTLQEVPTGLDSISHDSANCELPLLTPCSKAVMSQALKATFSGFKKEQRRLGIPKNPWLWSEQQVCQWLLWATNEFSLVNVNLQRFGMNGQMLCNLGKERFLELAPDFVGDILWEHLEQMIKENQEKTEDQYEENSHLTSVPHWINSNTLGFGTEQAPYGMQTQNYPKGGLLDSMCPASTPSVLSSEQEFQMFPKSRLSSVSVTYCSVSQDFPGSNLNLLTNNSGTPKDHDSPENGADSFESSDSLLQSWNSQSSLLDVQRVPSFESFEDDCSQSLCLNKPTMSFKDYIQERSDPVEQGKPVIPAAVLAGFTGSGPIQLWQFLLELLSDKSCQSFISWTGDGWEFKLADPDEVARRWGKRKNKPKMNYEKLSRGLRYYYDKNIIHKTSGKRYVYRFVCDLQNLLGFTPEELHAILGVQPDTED
# Procedure, shortened: as §1
# [17] = biological target: T11, ETV7 (Homo sapiens, UniProt Q9Y603 1-341)
# T11 sequence: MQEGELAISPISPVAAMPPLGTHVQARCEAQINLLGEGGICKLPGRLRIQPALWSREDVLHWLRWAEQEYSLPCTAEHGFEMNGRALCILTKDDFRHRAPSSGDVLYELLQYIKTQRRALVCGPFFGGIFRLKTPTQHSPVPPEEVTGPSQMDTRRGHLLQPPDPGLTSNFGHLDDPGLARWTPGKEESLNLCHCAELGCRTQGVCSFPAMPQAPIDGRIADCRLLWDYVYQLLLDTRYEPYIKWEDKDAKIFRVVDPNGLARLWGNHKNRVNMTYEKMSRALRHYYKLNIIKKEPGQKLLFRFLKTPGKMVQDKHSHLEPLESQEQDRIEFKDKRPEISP
# Procedure, shortened: as §1
# [18] = biological target: T12, ETV3 (Homo sapiens, UniProt P41162-2 1-143)
# T12 sequence: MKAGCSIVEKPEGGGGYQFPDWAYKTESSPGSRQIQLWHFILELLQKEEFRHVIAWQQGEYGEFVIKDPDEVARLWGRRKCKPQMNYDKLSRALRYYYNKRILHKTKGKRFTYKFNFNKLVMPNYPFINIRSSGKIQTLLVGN
# Procedure, shortened: as §1
# [19] = biological target: ETV6 (Homo sapiens, UniProt P41212 1-452)
# Procedure, shortened: as §1
# Chain of ELF1 (P32519 whole entry): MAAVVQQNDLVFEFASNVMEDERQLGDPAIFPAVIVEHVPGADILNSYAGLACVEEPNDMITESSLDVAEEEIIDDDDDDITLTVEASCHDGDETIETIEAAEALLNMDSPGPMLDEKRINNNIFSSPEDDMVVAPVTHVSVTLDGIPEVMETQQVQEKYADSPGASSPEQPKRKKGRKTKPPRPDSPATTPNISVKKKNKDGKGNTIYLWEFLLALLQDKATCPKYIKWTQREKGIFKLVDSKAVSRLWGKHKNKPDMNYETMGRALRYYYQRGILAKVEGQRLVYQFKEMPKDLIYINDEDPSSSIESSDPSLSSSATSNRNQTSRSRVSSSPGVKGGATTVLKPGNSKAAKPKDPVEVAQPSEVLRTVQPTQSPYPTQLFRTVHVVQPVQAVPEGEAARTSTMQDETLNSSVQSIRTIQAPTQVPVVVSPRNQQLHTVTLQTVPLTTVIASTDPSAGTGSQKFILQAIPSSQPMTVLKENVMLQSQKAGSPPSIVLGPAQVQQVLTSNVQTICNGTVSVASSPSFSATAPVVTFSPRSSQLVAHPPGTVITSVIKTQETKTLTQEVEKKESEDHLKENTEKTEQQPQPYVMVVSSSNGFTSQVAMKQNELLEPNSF
# Chain of SPIB (Q01892 whole entry): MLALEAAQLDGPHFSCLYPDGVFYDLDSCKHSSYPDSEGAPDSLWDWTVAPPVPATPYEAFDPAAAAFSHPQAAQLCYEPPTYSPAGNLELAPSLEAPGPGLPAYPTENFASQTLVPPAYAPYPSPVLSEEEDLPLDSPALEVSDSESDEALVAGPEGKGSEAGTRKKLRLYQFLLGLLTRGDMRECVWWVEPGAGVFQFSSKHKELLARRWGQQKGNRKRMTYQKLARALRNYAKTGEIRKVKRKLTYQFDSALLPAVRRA
# Chain of ETV1 (P50549 whole entry): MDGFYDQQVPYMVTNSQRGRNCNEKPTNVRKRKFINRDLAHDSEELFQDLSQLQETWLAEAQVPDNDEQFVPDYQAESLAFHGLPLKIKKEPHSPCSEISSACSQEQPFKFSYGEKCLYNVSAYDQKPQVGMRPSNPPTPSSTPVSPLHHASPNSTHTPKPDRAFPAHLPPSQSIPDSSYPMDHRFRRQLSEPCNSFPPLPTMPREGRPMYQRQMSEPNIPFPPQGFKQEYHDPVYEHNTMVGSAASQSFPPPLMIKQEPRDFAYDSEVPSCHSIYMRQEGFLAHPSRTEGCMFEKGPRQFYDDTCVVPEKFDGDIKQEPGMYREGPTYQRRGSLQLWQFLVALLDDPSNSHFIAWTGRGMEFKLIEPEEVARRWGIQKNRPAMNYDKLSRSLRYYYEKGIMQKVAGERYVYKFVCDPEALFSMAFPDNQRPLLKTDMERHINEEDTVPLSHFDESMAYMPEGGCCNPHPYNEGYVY
# Chain of ETV5 (P41161 whole entry): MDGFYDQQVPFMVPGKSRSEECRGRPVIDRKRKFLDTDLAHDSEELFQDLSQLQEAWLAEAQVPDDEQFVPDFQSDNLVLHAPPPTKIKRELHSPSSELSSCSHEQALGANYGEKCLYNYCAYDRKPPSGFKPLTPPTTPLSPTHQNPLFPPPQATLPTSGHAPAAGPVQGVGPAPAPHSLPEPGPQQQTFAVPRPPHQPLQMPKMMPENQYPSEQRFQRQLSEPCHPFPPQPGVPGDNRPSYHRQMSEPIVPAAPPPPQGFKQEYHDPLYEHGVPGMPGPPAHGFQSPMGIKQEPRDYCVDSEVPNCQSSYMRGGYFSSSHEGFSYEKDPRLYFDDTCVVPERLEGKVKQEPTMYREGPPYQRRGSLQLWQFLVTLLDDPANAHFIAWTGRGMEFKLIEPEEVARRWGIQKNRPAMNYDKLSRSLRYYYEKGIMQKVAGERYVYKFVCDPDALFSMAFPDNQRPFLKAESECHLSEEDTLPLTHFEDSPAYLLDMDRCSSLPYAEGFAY
# Chain of ETV6 (P41212 whole entry): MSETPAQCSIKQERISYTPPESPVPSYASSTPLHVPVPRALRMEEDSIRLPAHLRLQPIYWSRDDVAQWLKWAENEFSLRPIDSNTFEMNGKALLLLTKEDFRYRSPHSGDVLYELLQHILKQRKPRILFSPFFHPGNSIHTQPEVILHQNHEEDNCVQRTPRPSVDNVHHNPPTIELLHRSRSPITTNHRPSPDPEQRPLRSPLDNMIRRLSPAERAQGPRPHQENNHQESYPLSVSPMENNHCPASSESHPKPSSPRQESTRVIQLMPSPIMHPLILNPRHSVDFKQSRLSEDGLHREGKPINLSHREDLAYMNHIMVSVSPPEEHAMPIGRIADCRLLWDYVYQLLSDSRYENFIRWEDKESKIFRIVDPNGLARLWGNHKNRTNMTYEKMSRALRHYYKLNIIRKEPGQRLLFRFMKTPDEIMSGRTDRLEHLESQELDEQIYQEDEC
# Chain of ELF4 (Q99607 whole entry): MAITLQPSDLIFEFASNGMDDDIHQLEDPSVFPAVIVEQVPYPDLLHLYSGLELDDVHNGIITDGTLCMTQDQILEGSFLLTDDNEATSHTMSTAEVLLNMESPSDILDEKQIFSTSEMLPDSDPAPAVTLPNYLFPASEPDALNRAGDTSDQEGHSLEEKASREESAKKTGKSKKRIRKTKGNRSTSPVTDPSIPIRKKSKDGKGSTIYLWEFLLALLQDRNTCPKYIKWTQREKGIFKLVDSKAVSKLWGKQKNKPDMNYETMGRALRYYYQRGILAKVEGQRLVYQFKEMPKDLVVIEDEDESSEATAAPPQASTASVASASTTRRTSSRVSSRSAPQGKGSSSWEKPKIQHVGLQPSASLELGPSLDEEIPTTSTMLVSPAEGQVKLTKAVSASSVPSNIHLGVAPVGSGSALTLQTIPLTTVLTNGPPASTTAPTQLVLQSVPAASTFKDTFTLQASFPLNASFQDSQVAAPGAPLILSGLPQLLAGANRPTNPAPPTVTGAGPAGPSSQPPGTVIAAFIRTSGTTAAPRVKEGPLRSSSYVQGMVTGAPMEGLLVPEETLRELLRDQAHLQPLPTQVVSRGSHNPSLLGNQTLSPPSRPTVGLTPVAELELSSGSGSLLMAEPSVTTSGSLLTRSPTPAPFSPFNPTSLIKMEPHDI
sequence,measurement,setting,value
GTTGTT,binding signal,[1],"1.17 fold enrichment (6-mer frequency, TF over GST control)"
same,binding signal,[2],"1.12 fold enrichment (6-mer frequency, TF over GST control)"
same,binding signal,[3],"1.04 fold enrichment (6-mer frequency, TF over GST control)"
same,binding signal,[4],"1.02 fold enrichment (6-mer frequency, TF over GST control)"
same,binding signal,[5],"1.09 fold enrichment (6-mer frequency, TF over GST control)"
same,binding signal,[6],"1.12 fold enrichment (6-mer frequency, TF over GST control)"
same,binding signal,[7],"1.09 fold enrichment (6-mer frequency, TF over GST control)"
same,binding signal,[8],"1.22 fold enrichment (6-mer frequency, TF over GST control)"
same,binding signal,[9],"1.1 fold enrichment (6-mer frequency, TF over GST control)"
same,binding signal,[10],"1.02 fold enrichment (6-mer frequency, TF over GST control)"
same,binding signal,[11],"1.04 fold enrichment (6-mer frequency, TF over GST control)"
same,binding signal,[12],"1.13 fold enrichment (6-mer frequency, TF over GST control)"
same,binding signal,[13],"1.14 fold enrichment (6-mer frequency, TF over GST control)"
same,binding signal,[14],"1.06 fold enrichment (6-mer frequency, TF over GST control)"
same,binding signal,[15],"1.14 fold enrichment (6-mer frequency, TF over GST control)"
same,binding signal,[16],"1.06 fold enrichment (6-mer frequency, TF over GST control)"
same,binding signal,[17],"1.25 fold enrichment (6-mer frequency, TF over GST control)"
same,binding signal,[18],"1.11 fold enrichment (6-mer frequency, TF over GST control)"
same,binding signal,[19],"1.09 fold enrichment (6-mer frequency, TF over GST control)"
